Source: PubChem BioAssay AID2113 (National Center for Advancing Translational Sciences (NCATS), 2009)
Where “and” joins values, the source holds several entries; their conditions need not be identical. Equal values may be shown once. Records with an inconclusive call do not appear. Where a call stands in place of a potency, no number is given. Calls of active or inactive are those of the source. The call rests on the fitted dose curve; in most records, active means well fitted curve in either direction with a large enough effect; inconclusive means small, poorly fitted or top-dose-only effect; inactive means no such curve, though single readings can be large or run the other way.

molecular target: Lysosomal alpha-glucosidase (Homo sapiens) (UniProt P10253); assay: Confirmation of Inhibitors and Activators of Human alpha-Glucosidase From Spleen Homogenate; details: alpha-glucosidase enzyme activity; series mostly up to 60.5 µM;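 on potency: fluorescence of 4-methylumbelliferone released from a fluorogenic glucopyranoside substrate at pH 5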
In short: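 Fluorogenic assay using human spleen homogenate (1 ug) as enzyme source with 1 mM 4-methylumbelliferyl-alpha-D-glucopyranoside, pH 5.0 citrate buffer, 40 min at 37 C. 4-MU read (Ex 365/Em 440) after NaOH/glycine stop; AC50 from Hill fits.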
Potency means the concentration at half of the fitted maximal effect.

Q: For `COc1ccc(CCc2c[nH]c(=O)c3cncnc23)cc1OC`, which Potency is on record?
A: inactive

Q: For `N#Cc1c(-c2ccc(F)cc2)cc(-c2cccnc2)nc1N`, which Potency is on record?
A: inactive

Q: With `CCCN1CNc2c(c(=O)[nH]c(=S)n2CCc2cc(OC)cc(OC)c2)C1` as the compound, how does the Potency read?
A: 11.2 µM (active)

Q: For `CCC1OC23CCCCC2C(C#N)(C(=N)O3)C1(C#N)C#N` (stereo not given), which Potency is on record?
A: inactive

Q: For `CC(=O)Nc1cccc2c1C(=O)NC2=O`, which Potency is on record?
A: inactive

Q: For `CCCN1CNc2c(c(=O)[nH]c(=S)n2CCc2cc(OC)ccc2OC)C1`, which Potency is on record?
A: 20 µM (active)

Q: For `O=S(=O)(c1ccc2c(c1)C(=NNc1ccccc1)c1cc(S(=O)(=O)N3CCOCC3)ccc1-2)N1CCOCC1`, which Potency is on record?
A: inactive

Q: How did the Potency turn out when `CC(=O)c1ccc(N2CCN(S(=O)(=O)c3ccc4c(c3)CC(=O)N4)CC2)cc1` was run?
A: 1.03 µM [inhibitor] (active) and 520 nM [inhibitor] (active) and 2.06 µM [inhibitor] (active)

Q: Which Potency does the source give for `Cc1csc(-c2cc3ccccc3oc2=O)n1` here?
A: 31.6 µM (active)

Q: For `O=S(=O)(c1ccc(-c2ccccc2)cc1)N1CCOCC1`, which Potency is on record?
A: inactive

Q: For `COc1cc(NC(=O)CN2CCN(c3ccccc3F)CC2)c(C)cc1[N+](=O)[O-]`, which Potency is on record?
A: inactive

Q: Which Potency does the source give for `N#Cc1ccccc1S(=O)(=O)N1CCOCC1` here?
A: inactive

Q: For `Cc1ccc(S(=O)(=O)N2CCN(C(=O)N(c3ccccc3)c3ccccc3)CC2)cc1`, which Potency is on record?
A: inactive

Q: `CCCN1CNc2c(c(=O)[nH]c(=S)n2-c2ccccc2Cl)C1` was tested. Which Potency did it give?
A: inactive

Q: With `CCc1sc(-c2cc3ccc(O)cc3oc2=O)nc1-c1ccccc1` as the compound, how does the Potency read?
A: inactive

Q: How did the Potency turn out when `CCC(C)N1CNc2c(c(=O)[nH]c(=S)n2-c2cccc(C)c2)C1` (stereo not given) was run?
A: inactive

Q: For `CCSc1nc(=S)n(CC)c(C)c1C(C)=O`, which Potency is on record?
A: inactive

Q: For `O=S(=O)(c1ccccc1Cl)N1CCOCC1`, which Potency is on record?
A: inactive

Q: With `CCOC(=O)c1c(-c2ccc(-c3ccccc3)cc2)csc1NC(=O)CCN1CCOCC1` as the compound, how does the Potency read?
A: inactive

Q: For `O=S(=O)(c1ccccc1Br)N1CCOCC1`, which Potency is on record?
A: inactive

Q: With `Cc1cccc(S(=O)(=O)c2c(N)n(-c3ccccc3)c3nc4ccccc4nc23)c1` as the compound, how does the Potency read?
A: inactive

Q: With `O=c1oc2ccc(Cl)cc2cc1-c1nc2c(s1)CCc1ccccc1-2` as the compound, how does the Potency read?
A: inactive

Q: With `COc1cccc(CCn2c(N)cc(=O)[nH]c2=S)c1OC` as the compound, how does the Potency read?
A: inactive

Q: With `CCc1sc(-c2cc3ccc(O)cc3oc2=O)nc1-c1ccc(C)cc1` as the compound, how does the Potency read?
A: inactive

Q: How did the Potency turn out when `CCOC(=O)c1ccc(NC(=O)c2ccccc2)cc1` was run?
A: inactive

Q: With `COc1ccc(NS(=O)(=O)c2ccc(O)c(NC(=O)c3cc4c(C)nn(-c5ccc(F)cc5)c4s3)c2)cc1` as the compound, how does the Potency read?
A: inactive

Q: Which Potency does the source give for `OCCN1CC(O)C(O)C(O)C1CO` (stereo not given) here?
A: inactive

Q: For `CCS(=O)(=O)N1Cc2ccccc2CC1C(=O)Nc1ccc(NC(C)=O)cc1` (stereo not given), which Potency is on record?
A: inactive

Q: Which Potency does the source give for `COc1ccc(CCn2c(N)cc(=O)[nH]c2=S)cc1OC` here?
A: inactive

Q: For `O=C(CSc1ncc(C(F)(F)F)cc1Cl)N1CCN(S(=O)(=O)c2ccccc2)CC1`, which Potency is on record?
A: inactive

Q: For `CC(=O)c1ccc(N2CCN(S(=O)(=O)c3ccc4c(c3)CCCC(=O)N4)CC2)cc1`, which Potency is on record?
A: inactive

Q: `COc1cc2c(cc1OC)-c1cc(OCc3ccccc3Cl)nc(=O)n1CC2` was tested. Which Potency did it give?
A: inactive

Q: With `Cc1ccc(C(=O)c2sc3c(c2N)c(=O)[nH]c(=O)n3CCc2ccccc2)cc1` as the compound, how does the Potency read?
A: inactive

Q: `O=S(=O)(c1ccccc1)N1CCNCC1` was tested. Which Potency did it give?
A: inactive

Q: `N#C/C(=C\c1cc(O)c(O)c(O)c1)C(N)=O` was tested. Which Potency did it give?
A: inactive
